Assay outcomes from PubChem.
Compounds with a hit are over-represented: about 7.9% of the library has one in this group of screens.
KB-3-1 tox: kills parental KB-3-1 adenocarcinoma cells; AID 1347075; 400,000 tested, 1.4% active; Potency, µM (top dose mostly 46.1 µM), hits mostly cytotoxic; KB-3-1 viability, CellTiter-Glo ATP luminescence, 72 h; also: % is scaled to controls: 0 for no effect and ±100 for the full control effect; nearly all actives have a fitted effect of over 60% in size
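Cells are dispensed, compounds pinned in, plates held at 37 °C for 72 h, then CellTiter-Glo is added and luminescence read after 10 minutes. Cell line: parental KB-3-1 in phenol-red-free DMEM, 10% FBS.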
HT1080NT lethal: kills 2HG-producing HT-1080-NT fibrosarcoma cells; AID 686970; HT-1080-NT fibrosarcoma viability, CellTiter-Glo ATP luminescence, 48 h; 360,000 tested, 1.6% active; Potency, µM (highest dose often 46.1 µM), inactives show top-dose activity, negative = less viability, usual class: cytotoxic;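 also: NT is the 2HG producing partner of a matched IDH1 knockdown line; 0% = DMSO-treated cells and -100% = media-only wells without cells; nearly all actives have a fitted effect of over 55% in size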
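A 48-hour cytotoxicity screen used HT-1080-NT cells plated 2 hours before compound delivery. ATP-based CellTiter-Glo luminescence measured viability, normalized to DMSO and no-cell controls.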
KB-V1 MDR tox: kills drug-selected multidrug resistant KB-V1 cells; KB-V1 MDR cells viability, CellTiter-Glo, 72 h; Potency, µM (series often up to 46.1 µM), hits mostly cytotoxic; 400,000 tested, 3.4% active; AID 1347076; also: % is scaled to controls: 0 for no effect and ±100 for the full control effect; nearly all actives have a fitted effect of over 60% in size
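Drug-selected KB-V1 cells, grown in DMEM lacking phenol red with 10% FBS, receive compound titrations; after three days at 37 degrees C, surviving cell ATP is quantified by CellTiter-Glo luminescence and responses normalized and curve-fitted.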
HT1080 IDH1KD tx: toxicity to HT-1080 IDH1 knockdown cells (counter line); AID 686971; HT-1080 IDH1 knockdown viability, ATP luminescence, 48 h; 360,000 tested, 2% active; Potency, µM (series often up to 46.1 µM), inactives show at the highest dose activity, negative = toxicity, most hits filed as cytotoxic;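 also: 0% = DMSO wells and -100% = cell-free medium wells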
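After a 2 h attachment period, IDH1KD HT-1080 cells took pin-transferred compound for 48 h at 37 °C; ATP-based luminescence after 10 min room-temperature reagent incubation reported viability.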
MCF10A rereplic: inducers of DNA re-replication in MCF 10A breast cells | MCF 10A DNA re-replication, Hoechst nuclear intensity, 48 h | Potency, µM (doses to about 46.1 µM), for the others: at the top dose activity, positive = re-replication, hits mostly activators | 350,000 tested, 2.9% active | AID 624296; also: % of control where 0% means no effect; nearly all actives have a fitted effect of over 50% in size
SW480 rerep: induces DNA re-replication in SW480 colon adenocarcinoma cells; AID 624297; Potency, µM (series often up to 46.1 µM), without a hit: at the highest dose re-replication activation, usual class: activators; 340,000 tested, 1.8% active; SW480 DNA re-replication, Hoechst DNA content imaging, 48 h; also: % of control where 0% means no effect; nearly all actives have a fitted effect of over 55% in size
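Per well, 250 cells were exposed to pinned compound for 48 hr. Nuclear DNA was visualised with Hoechst (40 min, 37 C) and total object intensity recorded by fluorescence scanning.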
Numbers without * were called inactive; i = inactive; ? = inconclusive; . = no result shown; ! = a repeat was not active; [ ] = remark or other dose. Calls follow the shape of the dose curve; as a rule, active = well fitted curve in the direction sought with a large enough effect; inconclusive = small, poorly fitted or top-dose-only effect, or another doubt; inactive = no such curve, though single readings can be large; an effect the other way counts as inactive or inconclusive. Potency is read from the fitted curve at half-maximal effect.

SMILES	KB-3-1 tox	HT1080NT lethal	KB-V1 MDR tox	HT1080 IDH1KD tx	MCF10A rereplic	SW480 rerep
CC1(C(=O)Nc2cccc(C(F)(F)F)c2)Cc2ccccc2C(=O)O1 (configuration not stated)	i	.	i	.	.	.
COc1ccc(N2CCN(CCCNC(=O)c3ccc4nc(N5CCCCC5)sc4c3)CC2)cc1	i	.	i	.	.	.
COC(=O)c1c(-c2ccc(N(C)C)cc2)oc2c1C(OC)CCC2 (configuration not stated)	?	-10%	i	-25%	.	.
CCCCNC(=O)COC(=O)c1c2c(nc3ccccc13)/C(=C/c1cccs1)CC2	i	-22%	?	?	3.3µM*	5.2µM*
O=C(Nc1cc(F)cc(F)c1)Nc1nnc(-c2ccncc2)s1	i	.	i	.	.	.
O=C(COCc1cc(-c2cccs2)on1)N1CCN(c2cccc(Cl)c2)CC1	i	.	?	.	.	.
COc1ccc(/C=N/NC(=O)c2ccc(Br)cc2)c(OC)c1	i	2%	i	4%	1%	7%
Cc1cc(C)n(-c2nc3ccccc3nc2N2CCOCC2)n1	i	4%	i	2%	-2%	-3%
Cc1ccc(NC(=O)CS(=O)CC(=O)Nc2cnc3ccccc3c2)cc1Cl (configuration not stated)	i	-7%	i	-17%	24%	-1%
CCc1ccc(NC(=O)N(CCCN2CCOCC2)Cc2cccs2)cc1	i	0%	i	-2%	18%	16%
CCC(=O)NC(c1cccs1)c1cc([N+](=O)[O-])c2cccnc2c1O (configuration not stated)	i	?	i	13µM*	-4%	?
CCCCCC=CCC=CCCCCCCCC(=O)OCC	.	.	.	.	6%	0%
COc1ccc(Cl)cc1NC(=O)CSc1nc2[nH]ncc2c(=O)[nH]1	i	-5%	i	-11%	.	.
O=C1NC(c2ccc(Br)cc2)Nc2sc3c(c21)CCC3 (configuration not stated)	i	5%	i	26%	1%	-9%
CCn1c2ccccc2c2cc(NC(=O)c3ccc(=O)oc3)ccc21	i	?	i	29µM*	16µM*	?
O=C(c1cc(C2CC2)nn1-c1ccccc1)N1CCN(Cc2ccccc2F)CC1	i	-10%	i	-18%	?	-1%
COc1cccc(CNc2ccc(N3CCC(C)CC3)cc2)c1OC	21µM*	-26%	21µM*	?	8%	8%
O=C1C(=O)C(c2ccc(O)cc2O)Oc2cc(O)cc(O)c21 (configuration not stated)	i	.	i	.	.	.
CCOc1cc(CNCc2cccs2)cc(Br)c1OCC	?	?	i	?	27%	?
N#Cc1cc2c(nc1SCC(=O)Nc1sc3c(c1C#N)CCC3)CCC2	i	21%	i	13%	?	15%[9.22 µM]
COc1cccc(/C=N/NC(=O)CSc2ccccc2C)c1O	?	?	6.5µM*	26µM*	?	?
CCc1noc(C)c1C(=O)NNC(=O)c1cc(OC)c(OC)c(OC)c1	i	7%	i	-2%	-15%	18µM*
COc1ccc(C(=O)NCCc2cc3c(OC)ccc(OC)c3[nH]c2=O)cc1OC	i	?	?	-26%	4%	6%
Cc1ccc(CNC(=O)Cc2ccc(Br)cc2)cc1	?	23µM*	?	8.2µM*	6.5µM*	?
C=CCn1c(O)c(N=NC(=S)Nc2cccc(OC)c2)c2ccccc21	2.3µM*	-15%	?	-26%	-33%	-1%
SMILES	KB-3-1 tox	HT1080NT lethal	KB-V1 MDR tox	HT1080 IDH1KD tx	MCF10A rereplic	SW480 rerep
CCC(CC)C(C(=O)NCc1ccccc1)N(C)Cc1ccc(Cl)c(Cl)c1 (configuration not stated)	i	?	?	?	.	.
CC(C)(C)C(=O)N1CCN(c2ncnc3scc(-c4ccccc4)c23)CC1	?	-23%	15µM*	?	8%	24%
CC1CCCN(C(=O)C2CCN(S(=O)(=O)c3ccccc3)CC2)C1 (configuration not stated)	i	-2%	i	-3%	-6%	-11%
COc1ccc(-n2nc([N+](=O)[O-])c(=NCc3cccnc3)n2O)cc1	i	1%	21µM*	0%	-6%	-7%
COc1ccccc1CN1CCC(CNC(=O)c2cnn(-c3ccc(Cl)cc3)c2C2CCN(C(=O)OC(C)(C)C)CC2)CC1	16µM*	.	?	.	.	.
Cc1csc(NC(=O)CCCNC(=O)c2ccc(Cl)cc2)n1	?	0%[9.24 µM]	?	-1%	0%	-21%
COc1ccc(N(C(=O)Cn2nnc3ccccc32)C(C(=O)NCc2ccco2)c2ccncc2)cc1 (configuration not stated)	i	11%	i	0%	-35%	-86%
COc1cccc(/C=N/NC(=O)CNC(=O)CCc2ccccc2)c1O	i	?	?	21µM*	14%	10%
Cc1cc(C)cc(NC(=O)N2CCC(c3nc4ccccc4o3)CC2)c1	i	4%[9.24 µM]	i	8%	19%	1%
O=[N+]([O-])c1cc(C(F)(F)F)cc([N+](=O)[O-])c1NCCNC(=S)Nc1ccc(Cl)c(Cl)c1	?	16µM*	i	?	?	0%
O=C(CN1CCN(S(=O)(=O)c2ccccc2)CC1)Nc1ccccc1C(=O)c1ccccc1	?	-28%	3.7µM*	?	7%	-3%
COc1cc2c(cc1OC)C(c1cc(Br)ccc1F)N(C(=O)CCl)CC2 (configuration not stated)	?	21µM*	i	21µM*	3.3µM*	14%
COc1ccc(-c2nn(-c3ccccc3)cc2CO)cc1	i	-6%	i	-13%	-1%	-3%
C[C@H](CO)N1C[C@H](C)[C@@H](CN(C)Cc2ccncc2)Oc2c(NC(=O)Cc3ccccc3)cccc2C1=O	16µM*	?	i	15µM*	1%	?
Cc1ccc(NC(=O)C2CCCN(c3ncnc4onc(C)c34)C2)c(Cl)c1 (configuration not stated)	2.6µM*	.	?	.	.	.
CC(=O)c1cccc(NS(=O)(=O)c2c(C)nc3sc(C)cn3c2=O)c1	?	.	i	.	.	.
Nc1cccc(-c2nc3cc(S(=O)(=O)c4ccc5oc(-c6cccc(N)c6)nc5c4)ccc3o2)c1	?	?	?	?	?	6.5µM*
COc1ccc(Cn2c(CCC(=O)Nc3ccccc3)nc3cccnc32)cc1	i	-27%	i	?	29%	-1%
CCCN1CCN(CCCNC(=O)c2ccc3c(c2)sc2nc(-c4ccc(OCC)cc4)cn23)CC1	18µM*	.	?	.	.	.
Clc1ccc(-c2csc(Nc3ccccc3)[n+]2Cc2ccco2)c(Cl)c1	?	-2%	?	?	?	-18%
CC(C)OCCCN(C)C1CCN(S(=O)(=O)c2ccc(-c3cc(C(F)(F)F)no3)s2)CC1	16µM*	-12%	9.2µM*	-1%	15%	15µM*
